This passage reports growth inhibition results from PubChem BioAssay (NCI).

About 79,000 compounds went through this panel and 15% of them were active in at least one assay; those are over-represented in the sample as a whole. A number with no mark means an inactive call. The source made the active and inactive calls. No stated cut-off is given here; in the data, active means growth inhibition above about 70%; inactive means the rest.

Assay [1] can be described thus: NCI Yeast Anticancer Drug Screen. Data for the rad50 strain (AID 155).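 Further: 0% = growth of vehicle-only cultures of the same strain.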 The settings on record: S. cerevisiae rad50 strain growth inhibition; at 50.0 µM; active compounds read high. Put shortly: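 Growth of the mutant yeast was measured after compound exposure and referenced to vehicle-treated cultures.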
Assay [2] can be described thus: NCI Yeast Anticancer Drug Screen. Data for the mec2-1 strain (AID 157). Particulars: S. cerevisiae mec2-1 strain, at 50.0 µM, active compounds read high. In outline: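 Test agents were screened against the mec2-1 yeast strain, with defined DNA repair or cell cycle alteration. Growth was scored as inhibition against vehicle-only controls.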
Assay [3] can be described thus: NCI Yeast Anticancer Drug Screen. Data for the sgs1 mgt1 strain (AID 161).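 Further: 0% = growth of cultures given vehicle only.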 The settings on record: S. cerevisiae sgs1 mgt1 strain, at 50.0 µM, active compounds read high. Put shortly:
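Test agents were incubated with a DNA-repair-mutant yeast strain. Growth was then read and compared against vehicle-treated controls.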

Assay [4] in a line: NCI Yeast Anticancer Drug Screen. Data for the cln2 rad14 strain (AID 165).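 Further: 0% = growth equal to vehicle treated cultures.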 Particulars: S. cerevisiae cln2 rad14 strain, at 50.0 µM, active compounds read high. Put shortly: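 Growth of compound-exposed yeast (cln2 rad14 genotype) measured and expressed as inhibition relative to vehicle.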
Assay [5] in a line: NCI Yeast Anticancer Drug Screen. Data for the bub3 strain (AID 167). The settings on record: S. cerevisiae bub3 mutant strain, at 50.0 µM, active compounds read high. Put shortly: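 Whole-cell yeast assay. The mutant strain was incubated with compounds, and growth inhibition was determined by comparison with vehicle-treated cells.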
Assay [6] can be described thus: NCI Yeast Anticancer Drug Screen. Data for the mlh1 rad18 strain (AID 175). The settings on record: S. cerevisiae mlh1 rad18 strain growth inhibition; at 50.0 µM; active compounds read high. In outline:
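In this whole-cell yeast screen, a strain with altered DNA damage repair is challenged with compound, and its growth is measured against matched vehicle-treated controls.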

In the case of `O=C(O)CC(O)c1ccccc1` (stereo unspecified), the growth inhibition was 30.8% in assay [1]; 13.6% in assay [2]; 16.6% in assay [3]; 17.1% in assay [4]; -0.95% in assay [5]; 18.6% in assay [6].
As to `COc1ccc2nc(NC(=O)C(=O)C(C(=O)c3ccccc3-c3ccccc3)C3OC(=O)c4ccccc43)sc2c1` (stereo unspecified), the growth inhibition in assay [1] was -3.6%; in assay [2], 9.75%; in assay [3], -14.2%; in assay [4] it was 0.7%; in assay [5], -1.1%; in assay [6], -16.1%.
On to `CC(=O)c1ccc(N=Nc2ccc3nonc3c2N)cc1`, for which the growth inhibition in assay [1] was -22.5%; in assay [2], -4.35%; in assay [3], -20.6%; in assay [4] it was -10.2%; in assay [5] it was 5.25%; in assay [6], -9.45%.
Take `Cc1cc(C)n(-c2nc(C)c(CCO)c(=O)[nH]2)n1`: the growth inhibition in assay [1] is -6.45%; in assay [2] it was -14.6%; in assay [3], -6.4%; in assay [4], 15.7%; in assay [5] it was -41.4%; in assay [6], -9.1%.
With `COC(=O)c1cc(=O)c2scc(C)[n+]2[nH]1`, the growth inhibition in assay [1] was -5.4%; in assay [2], -10.8%; in assay [3] it was 18.9%; in assay [4], 9.55%; in assay [5], -3.05%; in assay [6], -5.3%.
For `CC(C)Oc1c(O)c2c3c(oc(=O)n3C=CC2c2ccccc2)c1OC(C)C` (stereo unspecified), the growth inhibition in assay [1] is 86.8% (active); in assay [2], 86.9% (active); in assay [3] it was 88.2% (active); in assay [4] it was 86.6% (active); in assay [5], 85.5% (active); in assay [6], 82.3% (active).
Consider `OC(CCl)CN1CCN(CC(O)CCl)CC1` (stereo unspecified), for which the growth inhibition in assay [1] is -3.05%; in assay [2], 12.3%; in assay [3], 2.55%; in assay [4], 13.5%; in assay [5], -9.55%; in assay [6] it was -24.8%.
For `Nc1cc2c(cc1Br)-c1c(C(=O)O)cccc1C2=O`, the growth inhibition in assay [1] was -20%; in assay [2], 9.3%; in assay [3], -2.4%; in assay [4], 7.1%; in assay [5], 11.2%; in assay [6], -13.1%.
As for `CC(=O)OCC1OC(N2C(c3ccccc3)=CC(c3ccco3)C(C#N)=C2S)C(OC(C)=O)C(OC(C)=O)C1OC(C)=O` (stereo unspecified), the growth inhibition in assay [1] is 0.95%; in assay [2] it was -11.2%; in assay [3], 13.8%; in assay [4], 12.7%; in assay [5], 2.05%; in assay [6], 27.2%.
Consider `O=C(Cl)c1c(F)c(F)c(F)c(F)c1F`, for which the growth inhibition in assay [1] is -29.6%; in assay [2], -26.1%; in assay [3] it was -7.4%; in assay [4], 19.4%; in assay [5], 1.25%; in assay [6] it was -18.9%.
For `CN(C)c1ccc(/C=C\C(O)c2ccccc2)cc1` (stereo unspecified), the growth inhibition is 22.7% in assay [1]; 11.3% in assay [2]; 32.2% in assay [3]; 7.6% in assay [4]; 2.55% in assay [5]; 42% in assay [6].
As for `CC1(C)OC(C2SCCS2)C2OC(=O)C(O[Si](C)(C)C(C)(C)C)C2O1` (stereo unspecified), the growth inhibition in assay [1] was 18.2%; in assay [2], 16.2%; in assay [3] it was 2.75%; in assay [4], 0.9%; in assay [5], -2.6%; in assay [6], -1.5%.
Turning to `NNS(=O)(=O)c1cccc(S(=O)(=O)NN)c1`, the growth inhibition in assay [1] is -13.9%; in assay [2], 12.3%; in assay [3] it was -3.2%; in assay [4] it was -4.25%; in assay [5] it was 5.35%; in assay [6], 5.3%.
Consider `O=C(O)CCC(NC(=O)/C(=C/c1ccccc1)NC(=O)c1ccccc1)C(=O)O` (stereo unspecified), for which the growth inhibition in assay [1] was 4.8%; in assay [2], 6.55%; in assay [3] it was 31%; in assay [4] it was 8.75%; in assay [5] it was 18.2%; in assay [6], -10.4%.
For `CCCCCCCCCC(CCCCCCCC(=O)O)NC(C)=O` (stereo unspecified), the growth inhibition is 32.3% in assay [1]; 16.6% in assay [2]; 7.45% in assay [3]; 32.5% in assay [4]; -18.1% in assay [5]; 1.05% in assay [6].
On to `N#CCCN(CCC#N)S(=O)(=O)c1ccccc1`, for which the growth inhibition in assay [1] is -3%; in assay [2] it was 5.65%; in assay [3] it was -4.9%; in assay [4] it was -4.2%; in assay [5], 14.1%; in assay [6], -15.6%.
`NC(=O)Cn1c(=O)[nH]c(=O)c2[nH]cnc21`: the growth inhibition in assay [1] is -16.9%; in assay [2], -2.1%; in assay [3], -10.3%; in assay [4] it was 5.4%; in assay [5], -0.4%; in assay [6], 6.85%.
For the molecule `CCCOC(=O)c1cccnc1C(=O)OCCC`, the growth inhibition in assay [1] is -0.2%; in assay [2], -10.2%; in assay [3] it was 1.5%; in assay [4], -22.4%; in assay [5], -2.5%; in assay [6], -6.4%.
With `CC(O)C(C)(C)O` (stereo unspecified), the growth inhibition in assay [1] is 12.3%; in assay [2], -8.85%; in assay [3], 15.6%; in assay [4], -13.4%; in assay [5], 16.1%; in assay [6], 4.15%.
With `COc1ccc(/C=C(\Cl)c2ccc(OC)cc2)cc1`, the growth inhibition in assay [1] is -2.9%; in assay [2], 3.8%; in assay [3] it was -26.6%; in assay [4], -18.1%; in assay [5], 5.6%; in assay [6], -26.8%.
With `Cc1cc2c(=O)cc(-c3ccc(C(F)(F)F)cc3)oc2c(C(=O)O)c1C`, the growth inhibition in assay [1] was -34.6%; in assay [2], -3.8%; in assay [3], -2.3%; in assay [4] it was 13.1%; in assay [5], 0.4%; in assay [6] it was 12.8%.
